In the supplement of paper PMC6555819:

test system: PPARg:RXRa 30nM:10nM, anti-RXR (NR concentration 30 nM, RXRa partner concentration 10 nM); assay: PBM binding z-score (relative to random genomic background probes); higher = stronger binding; sequences stand for … in GC…GCGATTGACAGCGTAGAATGAAGG
Outline: (§1)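 Custom Agilent 4×180K protein-binding microarrays carried double-stranded probes, each with a 34-nt variable region. These regions held direct-repeat seeds, single-nucleotide variants, half-site ablations and random human genomic background sequences. Ligand-free nuclear receptor dimers were incubated on the arrays for 1 h, antibodies against each partner (one per run) detected binding, and scanned fluorescence was regression-normalized. Binding z-scores take the random background probes as reference.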

| Sequence | PBM binding z-score |
| --- | --- |
| TATACAGGGTCAAAGGCCCGAGTACGAATGTCGA | 2.84 |
| TCTTGTAGCTCAAGCAGGTTAAGAAAGCCTGAGT | 2.04 |
| TCTTGTGGATCAAAGGTTAAGAAAGCCGAAGCCT | 7.24 |
| TCTTGTAGTTCAAGCAGGTTAAGAAAGCCTGAGT | 2.53 |
| CCTACTGGGCCAAAGGTCACTGATTCCAATGCTC | 10.2 |
| TCTGCAAGGTCAACGATGGTCAGCTAATCTGCTA | 2.86 |
| GCAGACAGGTGAAACGAAGGTAACTCAGGGTGGC | -0.263 |
| ATCGAAAGCTCGAAGGTGAGTATACCCACCCGAA | -0.209 |
| CATACAGGGTCAGCAAGGCCAGAGTAGGGACGGC | 0.536 |
| TCATATCGGTAAAGGTGAAAGTCGAACGATATGA | 3.8 |
| CCTTACGGGTCACTGACAGGCTATAGCATTTGGA | 1.54 |
| GTACCAAGCTGAATAGGTCGTTGATGAGTAGGCG | -0.305 |
| CCTGGTAGGTCAATGGTCAGCTAAAGCAGCTCGC | 4.37 |
| CGTCCAAGGTGAGCAGGTCAGTGAAAGCGACGTG | -0.475 |
| TCATATAGGTAAACGTGAAAGTCGAACGATATGA | 3.42 |
| TCGAGTGGGTTAGTCGGGGCATTCAGCCAACATA | 0.979 |
| AGAATGAGGTTGTTAAGATCAGGGAATTGCGGTC | -0.197 |
| CTCGAAAGGTCGGTTAAGGTGAGTATACGGATAA | 0.313 |
| CGTAGTTGGTCAAGGTCACACACGCTATAGGTAC | 1.47 |
| CCTGCTAGGTCAATGGTGAGCTAAAGCAGCTCGC | 1.2 |

| Sequence | PBM binding z-score |
| --- | --- |
| CCTTACGTGTCAAGGTTATAGCACGGGTGGTACG | 0.3 |
| CAAACTAGGTCAAGAGGTCAAAGTCCGCTTCCCG | 6.28 |
| TAGCCTTGGTCAGATCGGGCCAGTATACGCTATA | -0.644 |
| CCAGACAGGTGAAAGGGAACTCAGTCTGGTACGC | 1.06 |
| TCGAGTAGGTTACCAATGGGGCAGTCAGCTTTCT | 1.06 |
| TCTCGTAGATCAGCAGGTTAAGAAAGCTGGCCAA | 2.41 |
| CGTCCAAGGCCAGAGAGGTCAGTGAATGCCGAGT | -0.871 |
| CCAGACAGGTGCGAAGGTAACTCAGCCTCGATTA | -0.987 |
| CCTATTGGGCCAAAAAGGTCATTGATGCCGATAA | 0.941 |
| CGTCCAAGGTCAAGGTCATTGAAAGAGACTCGAA | 3.18 |
| ATCTCTAGGTAAAGATAGTTAAGTGAATGCAAAT | 0.415 |
| TCGTGTAGATCAAAGGTTAAGAAAGCCGAAGCCT | 5.88 |
| ACAGACAGATGATGAAGGTAACTCAGGCTATCAT | 0.15 |
| AGAATGAGGGCAATGAGTTGATAGCACGGGTGGC | 0.0297 |
| CCTACTGGGCCACGAAAGGTCATTTATTCAGTGA | 1.87 |
| ACTTACGGGTCAACGAGGTTATAGAACGCGTATA | 2.2 |
| TAGCCTAGGTCATTCAGGGGCCAGTATAGAAAGC | 0.55 |
| GCTTACGGGTCAAAGGTTATAGCTTGAATAGAAT | 8.76 |
| CGAACTAGGTCATGGACAGTGAATCTCCGCACGC | 3.88 |
| CAAACTAGGTCAAAGGTCTAAGTCGAGCCAACCA | 9.99 |

test system: PPARg:RXRa 90nM:30nM, anti-RXR (NR concentration 90 nM, RXRa partner concentration 30 nM); assay: as above
Outline: as §1

| Sequence | PBM binding z-score |
| --- | --- |
| TATACAGGGTCAAAGGCCCGAGTACGAATGTCGA | 5.12 |
| TCTTGTAGCTCAAGCAGGTTAAGAAAGCCTGAGT | 1.39 |
| TCTTGTGGATCAAAGGTTAAGAAAGCCGAAGCCT | 8.31 |
| TCTTGTAGTTCAAGCAGGTTAAGAAAGCCTGAGT | 1.94 |
| CCTACTGGGCCAAAGGTCACTGATTCCAATGCTC | 11.6 |
| TCTGCAAGGTCAACGATGGTCAGCTAATCTGCTA | 4.09 |
| GCAGACAGGTGAAACGAAGGTAACTCAGGGTGGC | -0.133 |
| ATCGAAAGCTCGAAGGTGAGTATACCCACCCGAA | -0.372 |
| CATACAGGGTCAGCAAGGCCAGAGTAGGGACGGC | 2.04 |
| TCATATCGGTAAAGGTGAAAGTCGAACGATATGA | 3.48 |
| CCTTACGGGTCACTGACAGGCTATAGCATTTGGA | 2.83 |
| GTACCAAGCTGAATAGGTCGTTGATGAGTAGGCG | -0.334 |
| CCTGGTAGGTCAATGGTCAGCTAAAGCAGCTCGC | 6.53 |
| CGTCCAAGGTGAGCAGGTCAGTGAAAGCGACGTG | 0.388 |
| TCATATAGGTAAACGTGAAAGTCGAACGATATGA | 2.86 |
| TCGAGTGGGTTAGTCGGGGCATTCAGCCAACATA | 0.719 |
| AGAATGAGGTTGTTAAGATCAGGGAATTGCGGTC | -0.0831 |
| CTCGAAAGGTCGGTTAAGGTGAGTATACGGATAA | 0.943 |
| CGTAGTTGGTCAAGGTCACACACGCTATAGGTAC | 2.64 |
| CCTGCTAGGTCAATGGTGAGCTAAAGCAGCTCGC | 2.5 |

| Sequence | PBM binding z-score |
| --- | --- |
| CCTTACGTGTCAAGGTTATAGCACGGGTGGTACG | 0.364 |
| CAAACTAGGTCAAGAGGTCAAAGTCCGCTTCCCG | 8.63 |
| TAGCCTTGGTCAGATCGGGCCAGTATACGCTATA | -0.566 |
| CCAGACAGGTGAAAGGGAACTCAGTCTGGTACGC | 2.69 |
| TCGAGTAGGTTACCAATGGGGCAGTCAGCTTTCT | 0.984 |
| TCTCGTAGATCAGCAGGTTAAGAAAGCTGGCCAA | 2.08 |
| CGTCCAAGGCCAGAGAGGTCAGTGAATGCCGAGT | -0.148 |
| CCAGACAGGTGCGAAGGTAACTCAGCCTCGATTA | -0.523 |
| CCTATTGGGCCAAAAAGGTCATTGATGCCGATAA | 2.81 |
| CGTCCAAGGTCAAGGTCATTGAAAGAGACTCGAA | 5.62 |
| ATCTCTAGGTAAAGATAGTTAAGTGAATGCAAAT | 0.236 |
| TCGTGTAGATCAAAGGTTAAGAAAGCCGAAGCCT | 6.62 |
| ACAGACAGATGATGAAGGTAACTCAGGCTATCAT | -0.00308 |
| AGAATGAGGGCAATGAGTTGATAGCACGGGTGGC | 0.697 |
| CCTACTGGGCCACGAAAGGTCATTTATTCAGTGA | 4.02 |
| ACTTACGGGTCAACGAGGTTATAGAACGCGTATA | 4.21 |
| TAGCCTAGGTCATTCAGGGGCCAGTATAGAAAGC | 1.45 |
| GCTTACGGGTCAAAGGTTATAGCTTGAATAGAAT | 10.9 |
| CGAACTAGGTCATGGACAGTGAATCTCCGCACGC | 6.02 |
| CAAACTAGGTCAAAGGTCTAAGTCGAGCCAACCA | 11.8 |
